This is part of a sample that, as a whole, favours compounds with a hit. Of some 83,000 tested, about 20% had one in any assay.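 In brief: 96-well plates, 48 h treatment, single concentration, percent growth endpoint.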 Values without a mark were called inactive. The source made the active and inactive calls. Rule for the calls: active = growth percent below 10; inactive = the rest.
Tests used:
Experiment in all cases: NCI-60 one-dose screen, 48 h (100 = growth as untreated, 0 = no growth, -100 = all killed)
Conditions in all cases: 10 µM unless noted
HCT-15 colon = test system: HCT-15 colon
HT29 colon = test system: HT29 colon
SNB-75 CNS = test system: SNB-75 CNS
SNB-19 CNS = test system: SNB-19 CNS
U251 CNS = test system: U251 CNS
PC-3 prostate = test system: PC-3 prostate
SK-MEL-5 melanoma = test system: SK-MEL-5 melanoma
UACC-62 melanoma = test system: UACC-62 melanoma
LOX IMVI melanoma = test system: LOX IMVI melanoma
SK-MEL-28 melanoma = test system: SK-MEL-28 melanoma
SK-MEL-2 melanoma = test system: SK-MEL-2 melanoma
SN12C renal = test system: SN12C renal
UO-31 renal = test system: UO-31 renal
TK-10 renal = test system: TK-10 renal
ACHN renal = test system: ACHN renal
CAKI-1 renal = test system: CAKI-1 renal
A498 renal = test system: A498 renal
CCRF-CEM leukemia = test system: CCRF-CEM leukemia
MOLT-4 leukemia = test system: MOLT-4 leukemia

| SMILES | growth (HCT-15 colon) | growth (HT29 colon) | growth (SNB-75 CNS) | growth (SNB-19 CNS) | growth (U251 CNS) | growth (PC-3 prostate) | growth (SK-MEL-5 melanoma) | growth (UACC-62 melanoma) | growth (LOX IMVI melanoma) | growth (SK-MEL-28 melanoma) | growth (SK-MEL-2 melanoma) | growth (SN12C renal) | growth (UO-31 renal) | growth (TK-10 renal) | growth (ACHN renal) | growth (CAKI-1 renal) | growth (A498 renal) | growth (CCRF-CEM leukemia) | growth (MOLT-4 leukemia) |
| --- | --- | --- | --- | --- | --- | --- | --- | --- | --- | --- | --- | --- | --- | --- | --- | --- | --- | --- | --- |
| CCn1cc(C(=O)O)c(=O)c2cc(F)c(N3CCN(S(=O)(=O)c4cccc5ccccc45)CC3)cc21 | 11.1% | 3.96% (active) | 14.1% | 28.8% | 14.2% | 7.82% (active) | -46% (active) | 31.2% | -39% (active) | 59.2% | 8.82% (active) | 11.9% | -19.7% (active) | 26% | -3.57% (active) | 0.945% (active) | -0.385% (active) | 12.1% | 8.41% (active) |
| CCN(CC)CCCC(C)N=c1cc(Nc2cc(=NC(C)CCCN(CC)CC)c3cc(OC)ccc3o2)oc2ccc(OC)cc12 (centres undefined) | -16.7% (active) | -42% (active) | -90.8% (active) | 2.11% (active) | -57.6% (active) | -26.4% (active) | -97.8% (active) | -72.5% (active) | -77.7% (active) | -94.6% (active) | -83.9% (active) | -9.47% (active) | -88.8% (active) | -50.2% (active) | -14.1% (active) | -39.7% (active) | -8.63% (active) | -41.7% (active) | -55.8% (active) |
| O=C(NCCCN1CCN(CCCNC(=O)C2CCCCC2)CC1)C1CCCCC1 | 97.5% | 108% | 88.7% | 107% | 96.9% | 91.3% | 105% | 98.3% | 101% | 99.7% | 98% | 97.1% | 85.7% | 113% | 99.5% | 87.2% | 105% | 91.9% | 94.1% |
| CC1=C(C#N)C(C)(C)C(C#N)=C(C)N1 | 98.6% | 105% | 79.5% | 95.9% | 94.8% | 84.7% | 101% | 105% | 98.3% | 110% | 109% | 99.5% | 91.1% | 103% | 101% | 103% | 88.6% | 98% | 102% |
| CCCCCc1c(C)[nH]c(/C=c2\[nH]/c(=C3/C=c4ccccc4=N3)cc2OC)c1C | -29.8% (active) | -13.4% (active) | -22.6% (active) | 10.5% | -95.1% (active) | -6.91% (active) | -98.7% (active) | -78.9% (active) | -85.2% (active) | -60.2% (active) | -73.9% (active) | -51.4% (active) | -89.7% (active) | -47% (active) | -78.3% (active) | -38.7% (active) | -29.4% (active) | -19% (active) | -23.1% (active) |
| CC[C@H](C)[C@@H]1NC(=O)[C@H]([C@@H](C)O)NC(=O)C(Cc2ccccc2)NC(=O)[C@@H]2CCCN2C(=O)C(C(C)C)NC(=O)C(Cc2ccccc2)NC(=O)CNC(=O)[C@@H]2CCCN2C1=O (some centres undefined) | 77.2% | 76.2% | 54.3% | 73.6% | 67% | -0.594% (active) | 64.8% | 65.6% | 88.7% | 76.4% | 88.9% | 72.5% | 36.8% | 116% | 58.7% | 37.6% | 26.1% | 20% | 7.99% (active) |
| CC(=O)/C=C/c1cc2cc(Cl)ccc2[nH]c1=O | 76% | 76.8% | 102% | 68.8% | 62.1% | 77.5% | 96.5% | 80.8% | 69.1% | 99.9% | 87.9% | 77% | 77.5% | 95.5% | 92% | 87% | 90.2% | 69% | 87.1% |
| CCCCCC(=O)OCc1ccccc1 | 94.6% | 106% | 90.3% | 105% | 103% | 104% | 104% | 103% | 96.8% | 113% | 92.7% | 98.1% | 82.7% | 99.7% | 98.1% | 96.5% | 114% |  | 86.3% |
| CC(=O)OC[Si](C)(C)c1ccccc1 | 99.7% | 105% | 89.8% | 102% | 93.7% | 95.8% | 97.3% | 102% | 103% | 98.2% | 126% | 99.6% | 94.9% | 107% | 106% | 92.1% | 103% | 108% | 112% |
| NC(=O)NC(=O)/C=C/C(=O)OCCCl | 77.5% | 90% | 80.3% | 101% | 101% | 92.1% | 106% | 104% | 98.6% | 100% | 113% | 104% | 89.2% | 72.1% | 79.9% | 99.6% | 103% |  | 96.9% |
| O=c1[nH]c(-c2cn(-c3ccc(Cl)cc3)nn2)nc2ccccc12 | 101% | 72.3% | -9.19% (active) | 72.8% | 74.5% | 74.8% | 79% | 60.9% | 90.8% | 58.1% | 77.2% | 71.9% | 46.1% | 80.6% | 42.5% | 84.2% | 24.7% | 98.6% | 93.7% |
| NC(CC(N)C(=O)O)C(=O)O (centres undefined) | 88.4% | 84.4% | 88.4% | 108% | 93.8% | 92.2% | 85% | 98% | 99.4% | 90.1% | 98.6% | 93.8% | 94.8% | 110% | 95.7% | 97% | 108% |  | 107% |
| CCCCCCCCCCC/C=C\C[C@H](O)C/C=C1/C(=O)C=C[C@@H]1C/C=C\CCCC(=O)OC | -43% (active) | -22.5% (active) | -4.49% (active) | 18.2% | -69% (active) | -20% (active) | -85.3% (active) | -39.9% (active) | -92.4% (active) | -20.4% (active) | -24.4% (active) | -24.7% (active) | -63% (active) | 0.114% (active) | -20.1% (active) | 13.8% | 99.7% | 12.2% | -0.235% (active) |
| CCCCCCCCCCCCCCCCC(Br)C(=O)O (centres undefined) | 83% | 108% | 86.5% | 105% | 102% | 103% | 103% | 105% | 106% | 100% | 94.4% | 102% | 87.9% | 116% | 96.6% | 101% | 94.7% |  | 97.5% |
| Clc1cccc(Cl)c1Cn1c(-c2cncs2)nc2ccccc21 | 79.5% | 91.5% | 83.1% | 97.8% | 93.7% | 62.2% | 58.9% | 61.2% | 85% | 105% | 73.3% | 81.6% | 68.3% | 85.1% | 86.8% | 66.5% | 125% | 85% | 62.9% |
| COC1=CC(c2ccc[nH]2)=N/C1=C\c1[nH]c(C)c(C(=O)CCCCC(=O)Nc2ccccc2)c1C | -3.38% (active) | -54.4% (active) | 46.8% | 64.2% | 1.79% (active) | -40.5% (active) | 84.7% | 101% | -71.8% (active) | 63.9% | 90.7% | 73.5% | 49.9% | -11.9% (active) | 95.8% | 3.42% (active) | 116% | 58.9% | 76.6% |
| NCCSC(c1ccccc1)(c1ccccc1)c1ccccc1 | 24.9% | 0.695% (active) | 12.5% | 53.3% | 14.1% | 19.4% | 11.9% | 29.5% | 25.9% | 43% | 25.6% | 23.7% | 42.7% | 54.6% | 46.2% | 15.9% | 24.1% | 2.43% (active) | 3.39% (active) |
